Where “and” joins values, the source holds several entries; their conditions need not be identical. Equal values may be shown once. Some structures have more than one record in an assay (separate samples or runs), and their calls can disagree. Calls of active or inactive are those of the source. How the source made its calls: active means hit-call score of the fitted dose curve at least 0.9, where 1 is the maximum; inactive means score below 0.9.

Read-out in this test: BCL2L11 (gene 10018)
Nature of the test: LTEA_HepaRG_BCL2L11: Life Technologies and Expression Analysis (LTEA) Assay for Bcl-2 (BCL2L11) gene using HepaRG (AID 2283473). As to conditions: mRNA level, 48 h; actives raise or lower the signal. As to the method:
LTEA_HepaRG is a cell based, multiplexed-readout assay that uses HepaRG, a human liver cell line, with measurements taken at 48 hours after chemical dosing on a 96-well plate.LTEA_HepaRG_BCL2L11 is one of 102 assay component(s) measured in the LTEA HepaRG cell culture assay. It is a marker of Cell proliferation, survival, death.Data from the assay component LTEA_HepaRG_BCL2L11 was analyzed into 1 endpoint. This assay endpoint, LTEA_HepaRG_BCL2L11, was analyzed with bidirectional fitting relative to DMSO as the negative control and baseline of activity. Using a type of inducible reporter, measures of mRNA induction for gain or loss-of-signal activity can be used to understand regulation of transcription factor activity. To generalize the intended target to other relatable targets, this assay endpoint is annotated to the cell cycle intended target family, where the subfamily is Cell proliferation, survival, death.
A total of 1060 chemcials from the ToxCast library were tested in eight-point concentration-response experiments. Cell culture and cytotoxicity assays were conducted at Thermo Fisher Scientific's Custom Services facility (Madison, WI). A single lot of human HepaRG cells (Thermo Fisher Scientific, Frederick, MD) was used for the cell culture experiments. 96-well format collagen type I coated plates of human HepaRG cells were prepared using established methods. Briefly, cryopreserved HepaRG cells were thawed, plated at a density of approximately 100,000 cells/well in HepaRG Thaw, Plate, and General Purpose media (HPRG770, Thermo Fisher Scientific), and incubated for 48 hours. 0.5% DMSO was selected as vehicle control to balance the requisite need of DMSO in HepaRG cultures to maintain differentiation (for example, baseline metabolism, proportions of hepatocytes vs. cholangiocytes), while enabling further hepatic receptor pathway activation (for example, PXR and CAR) in response to chemical exposure. 48 hours after plating, the culture medium was replaced with HepaRG Serum-Free Incudtion Media. Cells were exposed to each test chemical in duplicate and maintained in CO2 incubators for another 48 hours. Chemical plates were thawed to room temperature and 200x concentrations of treatment groups were prepared. 8-point conentration-reponse curves were made with the highest exposure at 100 uM, followed by half-log dilutions, all in 0.5% DMSO. Each test plate contained variouse controls, induction positive controls (1mM phenobarbital), cytotoxicity positive controls ([…] aflatoxin B1), vehicle controls (0.5% DMSO), and total lysis controls (0.5% DMSO). Cell morphology images were taken using an Essen IncuCyte FLR automated microscope, with six 96-well plates imaged in about 24 minutes. Images were captured and exported and JPEG files. Spent culture media was transfered to black-well plates for the LDH assay, and remaining media was sorted at -80 C for later use. Cells were treated with RLT buffer and frozen until shipped for gene expression analysis. Total RNA was isolated from the cell suspension in 75 uL of Buffer RLT (Qiagen, Germantown, MD 20874) by Quintiles/Expression Analysis (Durham, NC) using a custom isolation procedure. Total RNA from each plate well was transferred to a preamplification plate. Fluidigm's 96.96 Dynamic ArrayTM (Fluidigm, Amsterdam, the Netherlands) technology was used for gene expression analyses by quantitative reverse transcription polymerase chain reaction (qRT-PCR, performed by Quintiles/Expression Analysis, Durham, NC)89. Standard TaqManTM Assays (Applied Biosystems/ThermoFisher Scientific, Foster City, CA) were used to assess the expression of 93 genes selected based on their selectivity and sensitivity to important hepatic receptors known to be modulated by environmental chemicals; importance in human hepatocyte functionality; and hepatotoxicity. […]
Take `Fc1ccc(Oc2ccnc3cc(Cl)cc(Cl)c23)cc1`: the call was inactive. For the molecule `COc1nc(NC(C)C)nc(NC(C)C)n1`, the call was inactive. The same measure, in the same setting: the value for `CCOc1cc(Oc2ccc(C(F)(F)F)cc2Cl)ccc1[N+](=O)[O-]` was “inactive”; that for `C=CCC1=C(C)[C@@H](OC(=O)[C@@H]2[C@@H](C=C(C)C)C2(C)C)CC1=O` was “inactive”. Same read-out and setting: the value for `O=C(O)COc1nc(Cl)c(Cl)cc1Cl` was “inactive”; that for `CS/C(C)=N/OC(=O)N(C)SN(C)C(=O)O/N=C(\C)SC` was “inactive”; that for `C=CCC1=C(C)C(OC(=O)C2C(C=C(C)C)C2(C)C)CC1=O` (stereo not given) was “inactive”. For `Cc1ccc(-c2c(Cl)nc(C#N)n2S(=O)(=O)N(C)C)cc1`, the result was inactive. In the case of `COC(=O)N(OC)c1ccccc1COc1ccn(-c2ccc(Cl)cc2)n1`, the half-maximal activity concentration (AC50) was 20.5 µM (active).

Turning to `CCOC(=O)CC(SP(=S)(OC)OC)C(=O)OCC` (stereo not given), the result was inactive. The same measure, in the same setting: the value for `Cc1cc(Cl)ccc1OCC(=O)O` was “inactive”; that for `CCCCNC(=O)n1c(NC(=O)OC)nc2ccccc21` was “inactive”; that for `CCOP(=S)(OCC)SCn1c(=O)oc2cc(Cl)ccc21` was “inactive”. `C=CC1(C)OC(=O)N(c2cc(Cl)cc(Cl)c2)C1=O` (stereo not given): the molecule was called inactive. Same read-out and setting: the value for `COC(=O)C=C(C)OP(=O)(OC)OC` was “inactive”; that for `COc1ccc(C(c2ccc(OC)cc2)C(Cl)(Cl)Cl)cc1` was “inactive”. In the case of `COC(=O)c1ccccc1C(=O)OC`, the molecule was called inactive.

`CCOC(=O)C(Cl)Cc1cc(-n2nc(C)n(C(F)F)c2=O)c(F)cc1Cl` (stereo not given): the outcome was inactive. With `CC(C)(C)c1ccc(CSc2cnn(C(C)(C)C)c(=O)c2Cl)cc1`, the AC50 was 1.93 µM (active). Consider `CC(C)Oc1cc(-n2nc(C(C)(C)C)oc2=O)c(Cl)cc1Cl`, for which the outcome was inactive. With `CCc1nn(C)c(C(=O)NCc2ccc(C(C)(C)C)cc2)c1Cl`, the AC50 was 0.636 µM (active).

In the case of `CN(C)C(=S)SSC(=S)N(C)C`, the molecule was called inactive. Same read-out and setting: to `O=C(Nc1ccccc1)Nc1ccnc(Cl)c1` belongs “inactive”; to `OC(c1ccc(Cl)cc1)(c1cncnc1)c1ccccc1Cl` (stereo not given), “inactive”. Turning to `Cc1c(F)c(F)c(COC(=O)C2C(/C=C(\Cl)C(F)(F)F)C2(C)C)c(F)c1F` (stereo not given), the molecule was classed as inactive. For the molecule `CCCN(CCC)c1c([N+](=O)[O-])cc(S(N)(=O)=O)cc1[N+](=O)[O-]`, the molecule was called inactive; the AC50 is 95.3 µM (active) and 84.3 µM (active).

For the molecule `CC1=C(C(=O)Nc2ccccc2)SCCO1`, the molecule was classed as inactive. On to `O=C(O)c1nc(Cl)ccc1Cl`, for which the call was inactive. On the same count and under the same terms, to `N#Cc1nn(-c2c(Cl)cc(C(F)(F)F)cc2Cl)c(N)c1S(=O)C(F)(F)F` (stereo not given) belongs “inactive”; to `Oc1ccccc1-c1ccccc1`, “inactive”. Same read-out and setting: the value for `CNC(=S)S` was “inactive”; that for `CC(C)C1(C)N=C(c2nc3ccccc3cc2C(=O)O)NC1=O` (stereo not given) was “inactive”; that for `CCCCC(CC)COC(=O)c1ccccc1C(=O)OCC(CC)CCCC` (stereo not given) was “inactive”. Regarding `CON(C)C(=O)Nc1ccc(Cl)c(Cl)c1`, the result was inactive. For the molecule `COc1cnc(OC)n2nc(NS(=O)(=O)c3c(OCC(F)F)cccc3C(F)(F)F)nc12`, the call was inactive. Still for that read-out and setting: the value for `CCON=C(CC)C1=C(O)CC(c2c(C)cc(C)cc2C)CC1=O` (stereo not given) was “inactive”; that for `N#CC(CCc1ccc(Cl)cc1)(Cn1cncn1)c1ccccc1` (stereo not given) was “inactive”. Still for that read-out and setting: the value for `COC(=O)C(C)Oc1ccc(Oc2ccc(Cl)cc2Cl)cc1` (stereo not given) was “inactive”. On the same count and under the same terms, to `CC1COC(Cn2cncn2)(c2ccc(Oc3ccc(Cl)cc3)cc2Cl)O1` (stereo not given) belongs “inactive”.

The record behind these values is PubChem BioAssay (EPA / NIEHS).
